Our source for the binding signal and Kd values is publication PMC5913336, “True equilibrium measurement of transcription factor-DNA binding affinities using automated polarization microscopy”.

One assay has as its target T1, Kni (Drosophila melanogaster, UniProt P10734 2-102).
T1 sequence: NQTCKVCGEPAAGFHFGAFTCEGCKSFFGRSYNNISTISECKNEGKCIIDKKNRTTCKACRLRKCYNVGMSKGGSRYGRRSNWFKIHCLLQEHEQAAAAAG
In words: FP; 33 mM phosphate pH 7.0, 90 mM NaCl, 0.01% Tween 20, 0.1 mM DTT, 0.5% agarose; room temperature. The note with it: tags: N-GST (pGEX-6P-1, kept); dsDNA, one strand shown.
On to CAAAACTAAAGCACT, for which the binding signal was 8.43 Kd / Kd of best base at the position. In the case of TAAAACTAGAGCACT, the binding signal was 1.43 Kd / Kd of best base at the position. Turning to CAAAAATAGAGCACT, the binding signal is 2.52 Kd / Kd of best base at the position. The same measure, in the same setting: with CAAAACTAGATCACT the figure was 1.39 Kd / Kd of best base at the position; with CAAAACTAGGGCACT, 2.34 Kd / Kd of best base at the position; with GAAAACTAGAGCACT, 1.36 Kd / Kd of best base at the position. As to CAAAACGAGAGCACT, the binding signal was 3.56 Kd / Kd of best base at the position. Still for that read-out and setting: with CAAAACTGGAGCACT the figure was 1.5 Kd / Kd of best base at the position; with CAAAACTAGAGCAAT, 2.66 Kd / Kd of best base at the position; with CAAAACTAGAGCACC, 2.3 Kd / Kd of best base at the position. Still for that read-out and setting: under CAAAACTAGAGCTCT stands 7.77 Kd / Kd of best base at the position. CAAAACTAGAGCACT had a Kd of about 1.8 nM. Turning to CAAAACTAGTGCACT, the binding signal is 4.66 Kd / Kd of best base at the position.

Consider AAAAACTAGAGCACT, for which the binding signal was 1.14 Kd / Kd of best base at the position. On the same count and under the same terms, with CAAAACTAGAGGACT the figure was 36 Kd / Kd of best base at the position; with CAAGACTAGAGCACT, 9.44 Kd / Kd of best base at the position. On the same count and under the same terms, under CAAAACTAGAGCACG stands 2.74 Kd / Kd of best base at the position; under CAAAACTTGAGCACT, 25.5 Kd / Kd of best base at the position. Same read-out and setting: under CAAAGCTAGAGCACT stands 16.3 Kd / Kd of best base at the position; under CAAAACTAGAGTACT, 5.23 Kd / Kd of best base at the position; under CAAAATTAGAGCACT, 1.05 Kd / Kd of best base at the position.

Turning to CAAATCTAGAGCACT, the binding signal is 2.46 Kd / Kd of best base at the position.

For the sequence CAAAACTAGAGCACA, the binding signal is 2.62 Kd / Kd of best base at the position. The same measure, in the same setting: with CACAACTAGAGCACT the figure was 2.2 Kd / Kd of best base at the position; with CAAAAGTAGAGCACT, 1.65 Kd / Kd of best base at the position; with CAACACTAGAGCACT, 31.8 Kd / Kd of best base at the position. Same read-out and setting: with CCAAACTAGAGCACT the figure was 1.71 Kd / Kd of best base at the position; with CATAACTAGAGCACT, 1.93 Kd / Kd of best base at the position; with CAAAACTCGAGCACT, 9.21 Kd / Kd of best base at the position. On the same count and under the same terms, under CAAAACTAGAGAACT stands 69.3 Kd / Kd of best base at the position; under CAATACTAGAGCACT, 6.63 Kd / Kd of best base at the position; under CGAAACTAGAGCACT, 1.31 Kd / Kd of best base at the position. As to CAAAACTAGAACACT, the binding signal was 3.87 Kd / Kd of best base at the position. Still for that read-out and setting: with CAAAACTAGAGCATT the figure was 2.42 Kd / Kd of best base at the position; with CAAAACAAGAGCACT, 7.6 Kd / Kd of best base at the position. Still for that read-out and setting: under CAAAACTAGACCACT stands 3.9 Kd / Kd of best base at the position.

For a further assay, the target named is T2, Pan (Drosophila melanogaster, UniProt P91943 258-356).
T2 sequence: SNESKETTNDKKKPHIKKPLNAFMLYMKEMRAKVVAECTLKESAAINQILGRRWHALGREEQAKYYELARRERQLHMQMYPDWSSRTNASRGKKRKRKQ
The assay is described as above. Conditions: tags: N-GST (pGEX-6P-1, kept); dsDNA, one strand shown.
As to AGTCCTTGATAAA, the binding signal was 5.41 Kd / Kd of best base at the position. AGTCTTTGATAAG: the binding signal is 3.01 Kd / Kd of best base at the position. On the same count and under the same terms, under AGTCATTGATAAA stands 7.68 Kd / Kd of best base at the position.

One may read the Kd as a measure of binding affinity in units of concentration. A low value points to higher affinity.
